“And” between values parts separate entries of the source, which are not always exact repeats. Equal entries are not always repeated. Some compounds were tested as several samples or in several runs, with calls that do not always agree. The source made the active and inactive calls. How the source made its calls: active means hit-call score of the fitted dose curve at least 0.9, where 1 is the maximum; inactive means score below 0.9.
Test: ATG_BRE_CIS: Attagene CIS-FACTORIAL HepG2 Assay for human Bone Morphogenetic Protein (BMP) Response Element (BRE) (AID 2282933)
Conditions: HepG2 BMP response element reporter, Attagene transcription factor profiling; actives raise or lower the signal
Experimental: ATG_CIS is a cell-based, multiplexed-readout assay that uses HepG2, a human liver cell line, with measurements taken at 24 hours after chemical dosing in a 24-well plate.ATG_BRE_CIS is one of 52 assay component(s) measured or calculated from the ATG_CIS assay. It is designed to make measurements of mRNA induction, a form of inducible reporter, as detected with fluorescence intensity signals by Reverse transcription polymerase chain reaction (RT-PCR) and Capillary electrophoresis technology.Data from the assay component ATG_BRE_CIS was analyzed into 1 assay endpoint. This assay endpoint, ATG_BRE_CIS, was analyzed with bidirectional fitting relative to DMSO as the negative control and baseline of activity. Using a type of inducible reporter, measures of mRNA for gain or loss-of-signal activity can be used to understand the reporter gene at the transcription factor-level as they relate to the gene SMAD1. Furthermore, this assay endpoint can be referred to as a primary readout, because this assay has produced multiple assay endpoints where this one serves a reporter gene function. To generalize the intended target to other relatable targets, this assay endpoint is annotated to the dna binding intended target family, where the subfamily is Smad protein.
Human liver HepG2 cells are transiently transfected with multiple reporter transcription units (MRTUs) in 6-well plates using FuGene 6 reagent (Roche; 3 ml FuGene/1 mg DNA). The MRTU constructs are regulated by a cis-regulating element (promoter). […] A major difference between the CIS and TRANS system is that in CIS activities of endogenous TFs are measured, whereas the TRANS assay evaluates changes in activities of exogenous, chimeric NR-Gal4 proteins. […] At the end of 24 hour incubation, total RNA was isolated using TriZol reagent (Invitrogen). The isolated RNA is then reverse-transcribed using oligo(dT) primer and Mo-MLV reverse transcriptase (Invitrogen) with DNAse I (Ambion) treatment for 30 min. The one-tenth of the produced cDNA was amplified by PCR using Taq DNA polymerase (Invitrogen) and two reporter sequence-specific primers. The PCR products were fluorescently labeled by primer extension with 6-arboxyfluorescein (6-FAM) 5'-labeled reporter sequence-specific primer (2 min at 95 C, 20 s at 68 C and 10 min at 72 C) and these products were digested with 5U of HpaI (New England Biolabs) for 2h at 37 C. The fragments were purified using Qiaquick PCR columns (Qiagen), analyzed on an ABI 3130xL genetic analyzer (Applied Biosystems) with peak positions identified by using a set of X-rhodamine (ROX)-labeled MapMarker1000 molecular weight standards (BioVentures). The raw capillary electrophoresis data was processed using Attagraph software (Attagene).

| Structure (SMILES) | outcome | AC50 |
| --- | --- | --- |
| c1cc[c]([Hg][c]2ccccc2)cc1 | inactive | – |
| N#CN=C(N)N | inactive | – |
| CCCCP(CCCC)CCCC | inactive | – |
| ClC1=C(Cl)[C@]2(Cl)[C@@H]3[C@@H](Cl)[C@@H](Cl)C[C@@H]3[C@@]1(Cl)C2(Cl)Cl | inactive | – |
| C=CC(=O)N(C)C | inactive | – |
| CC(=O)OC(c1ccccc1)C(Cl)(Cl)Cl (stereo not given) | inactive | – |
| CC(=O)C=C(C)C | inactive | – |
| Nc1cccc2ccccc12 | inactive | – |
| CC(Br)C(=O)O (stereo not given) | inactive | – |
| O=C(OC1CCCCC1)c1ccccc1C(=O)OC1CCCCC1 | – | 67.5 µM (active) |
| CCc1ccccc1N | inactive | – |
| CCC(C)(C)c1ccc(O)c(C(C)(C)CC)c1 | inactive | – |
| Cc1cc(=O)[nH]o1 | inactive | – |
| Oc1cccc2cccnc12 | inactive | – |
| C[C@@H](Oc1ccc(Cl)cc1Cl)C(=O)O | inactive | – |
| CC(=[OH+])/C=C(/C)[O-].CC(=[OH+])/C=C(/C)[O-].CC(=[OH+])/C=C(/C)[O-].[Fe] | inactive | – |
| CCOP(=S)(OCC)SCCS(=O)(=O)CC | inactive | – |
| N#CCc1ccc(Cl)cc1 | inactive | – |
| CNC | inactive | – |
| O=S(=O)(c1ccc(Cl)cc1)c1ccc(Cl)cc1 | inactive | – |

| Structure (SMILES) | outcome | AC50 |
| --- | --- | --- |
| COC(=O)Cc1ccccc1 | inactive | – |
| CN(CCCC(=O)c1cccnc1)N=O | inactive | – |
| O=C(CCl)CCl | inactive | – |
| Clc1ccc(COC(Cn2ccnc2)c2ccc(Cl)cc2Cl)cc1 (stereo not given) | inactive | – |
| C=C(C)C#N | inactive | – |
| C(=NC1CCCCC1)=NC1CCCCC1 | – | 2.69 µM (active) |
| C[C@H]1O[C@@H](O[C@H]2[C@@H](O)C[C@H](O[C@H]3[C@@H](O)C[C@H](O[C@H]4CC[C@@]5(C)[C@H](CC[C@@H]6[C@@H]5CC[C@]5(C)[C@@H](C7=CC(=O)OC7)CC[C@]65O)C4)O[C@@H]3C)O[C@@H]2C)C[C@H](O)[C@@H]1O | inactive | – |
| CC(=O)C(Cl)C(=O)N(C)C (stereo not given) | inactive | – |
| ClCc1ccccn1 | inactive | – |
| C[C@]12CCC(=O)C[C@@H]1CC[C@@H]1[C@@H]2CC[C@]2(C)[C@@H](O)CC[C@@H]12 | inactive | 65.4 µM (active) and 87 µM (active) |
| CC(C)(c1ccc(OCC2CO2)cc1)c1ccc(OCC2CO2)cc1 (stereo not given) | inactive | – |
| O=c1[nH]c(=O)[nH]c(=O)[nH]1 | inactive | – |
| Oc1ccc(-c2ccccc2)cc1 | inactive | – |
| Nc1ccc(-c2ccc(N)c(Cl)c2)cc1Cl | inactive | – |
| CC(=[OH+])/C=C(/C)[O-].CC(=[OH+])/C=C(/C)[O-].CC(=[OH+])/C=C(/C)[O-].[Al] | inactive | – |
| CCC[CH2][Sn]([CH2]CCC)([CH2]CCC)[O]C(=O)c1ccccc1 | – | 0.218 µM (active) |
| CCC(=O)C(CC(C)N(C)C)(c1ccccc1)c1ccccc1 (stereo not given) | inactive | – |
| [O-][Cl+2]([O-])O | inactive | – |
| O=C(O)C(F)(F)C(F)(F)C(F)(F)C(F)(F)C(F)(F)C(F)(F)C(F)(F)C(F)(F)C(F)(F)C(F)(F)F | inactive | – |

— PubChem BioAssay (EPA / NIEHS)
